Results published in the supplement of paper PMC6555819.

Test system: VDR:RXRa (NR concentration 270 nM, RXRa partner concentration 90 nM)
Assay: PBM binding z-score (relative to random genomic background probes); higher = stronger binding; sequences stand for … in GC…GCGATTGACAGCGTAGAATGAAGG
Protocol: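 Protein-binding microarray (Agilent 4x180K custom design, double-stranded 60-nt probes: 5' GC cap, 34-nt variable region, 24-nt constant primer region; full probe sequence given). Purified or IVT nuclear receptor:RXRα heterodimers (3:1 NR:RXRα, mostly 270:90 nM) or homodimers were incubated for 1 h in PBS with 2% milk and no ligand, then detected with Alexa488 antibodies. Fluorescence from o1-orientation probes (~5 replicates averaged) was converted to z-scores against 500 random hg19 background probes. Variable regions are seed direct-repeat (DR0–DR5) sites, all their single-nucleotide variants and half-site ablations.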

Sequence | PBM binding z-score
CAGGCTAGGTCAGGGCCAGTATAGGAGGAACGTT | 0.258
AGAATGAGGTTATACGTAGATCAGGGTAGAAAGT | 1.49
TCTTGTAGATCACGCAGGTTAAGAAAGCCTGAGT | 0.662
GGAACGAGGGCTAAGTTGATAGCATCTGTCGACG | -0.701
CCTACTCGGCCATTCAGAGGTCATTGATCATATG | 4.06
TCGAGTAGGTTACCCATGGGGCATTCAGCTTTCT | -0.0423
TCATATAGGTAATTCAGGTGAAAGTCGGCATCTA | 1.11
CAAACTAGGTCCCCGGAAGGTCAAAGTCCGCATG | 3.23
TCTGCTAGGTCAACGCTGGTCAGCTAATCTGCTA | 1.36
CGTCCAAGGTCATAGGAGGTCAGTAAAGACAGAT | 6.61
TCTTGTAGATCAAAGGTTAATAAAGCCGAAGCCT | 1.55
ATATGTAGGTTATCGTGTCATTCAGTTTGCGCAT | 2.28
CAGACTAGGTCAAGGTCAAAGTCGGTTTGTGCCA | 5.15
TTACCAAGGTGAAGGACGTTGATCCCTCTGTAGA | 0.111
TCATATAGGTAAACAGGTGAAACTCCGTAAGTTA | 1.19
CCTAGTTGGTCAGGAGGTCAAACACCGGATATGA | 4.09
TTTCCAAGGTGAAGGTCGTTGATCCCTCTGTAGA | 1.45
GGAACGAGGGCAAGTTGATAGGAGAGTTTGATGG | 0.886
ACTATTAGTGGAGACGAGGGCAACCGATAGGTTG | 0.101
AGAATGAGGTTAAGATCAGGTAAACAGAATACAT | 1.49

Sequence | PBM binding z-score
AACACAGGGTCACTAGGCCAGAGTAGGTACGAAT | 3.96
GCAGACAAGTGAAACGCAGGTAACTCAGGGTGGC | -0.581
AATACAGGGTCATCGTAGGCCAGAGTGCGCACAG | 5.15
TCGAGTAGGTTACCAAAGGGGCATTCAGCTTTCT | 0.89
AATTACGGGTCAACGAGGTTATAGCACGCGTATA | 7.73
CGTCAAAGTTCAACTATGGTAACGTAAAGCACGC | 4.35
GCGTCTGGGGCAAAGCAGGTTACCATAAGGTTGG | 0.117
TCGAGTAGGTTAGTCGGCGCATTCAGCCAACATA | -0.0837
CTCGAAAGGTCGTGCTCAGGTGAGTCTACCAAAC | 3.35
GCATAGAGGTAATACAAGGTGAAAGTCCGATTGT | 0.566
CCTCGGAGGACAGAAGGTCCGAGCTGTCCGCTTT | -0.656
CGAACTAGGTCAAGGAAAGTGAATCTCCGCACGC | 1.02
TCGAGTAGGTTAGGGGCATTGAGAATGGCGTCGA | 0.491
CCTAGCAGGCCAATCTGGGACACTCAAGGCTTGA | -0.61
GATACAGGGTTAGCTAGAGGCCAGAGTATGGAAA | 0.139
ATCTCTAGGTAAGACTGAGTTCAGTGAAGAACGC | 2.75
CGAACTAGGTCATCGACAGGACAGTGAATAGTAA | 2.57
TAGCCTCGGTCATGGGCCAGTATACCACGCGAAC | -0.162
TAGGCTAGGTCATTCAGGGGCCAGTATAGAAAGC | 3.24
CTACCAAGGTGAACAAGGCCGTTGATTACTATTC | 3.58
